# Compounds with a hit are over-represented: about 5.1% of the library has one in this group of screens.
# HEK293 cAMP cs = qHTS Assay for Agonists of the Thyroid Stimulating Hormone Receptor: Activators of Intracellular cAMP Concentrations in Parental HEK 293 | parental HEK293 CNG cAMP sensor, membrane potential fluorescence | hit rate 2.5% among 73,000 | Potency, µM (top dose mostly 57.1 µM), for inactives: at the highest dose activation, hits mostly activators; also: % of control where 0% means no effect; nearly all actives have a fitted effect of over 55% in size
#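 Counterscreen for endogenous-receptor signalling: CNG-channel HEK 293 cells report cAMP rise by membrane depolarization. After 60 min dye equilibration with 100 uM RO 20-1724, compounds incubated 30 min before bottom-read fluorescence at 590 nm.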
# Pol III holo inh = qHTS Assay for Inhibitors of DNA Polymerase III Holoenzyme System | reconstituted DNA polymerase III holoenzyme replication, biochemical | Potency, µM (doses to about 57.1 µM), without a hit: top-dose activity change, negative = inhibition | hit rate 0.25% among 71,000; also: % is scaled to controls: 0 for no effect and ±100 for the full control effect
#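 Reconstituted *E. coli* holoenzyme (0.35 nM Pol III, 1 nM beta, 154 nM SSB, 2 nM primase) was preincubated with compound for 15 min at RT. Synthesis on 1.4 nM ssM13Gori ran 35 min, then was stopped with PicoGreen/EDTA and read as dsDNA fluorescence.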
# TSHR agonist = qHTS Assay for Agonists of the Thyroid Stimulating Hormone Receptor; hit rate 0.48% among 73,000; Potency, µM (highest dose often 57.1 µM), without a hit: at the highest dose activation, most hits filed as activators; AID 926, 2007; Thyrotropin receptor (Homo sapiens), P16473; HEK293-CNG-TSHR cells (CNG channel as cAMP sensor), membrane potential dye, cAMP; active = well fitted activation curve with a large enough effect in the main read-out, with a control signal flat, not every such curve was filed as active; inconclusive = small, poorly fitted or top-dose-only effect, or a change in a side signal; inactive = no such curve, though single readings can be large or run the other way; % of control where 0% means no effect;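 also: the control signal comes from parental cells without the receptor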
#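 cAMP rise detected as CNG-channel membrane depolarization by fluorescent dye (emission 590 nm), 30 min after compound, following 60 min dye loading containing 100 uM RO 20-1724 at room temperature. Cells: TSHR/CNG HEK 293, with parental CNG HEK 293 as control.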
# Tau filament bind = qHTS Assay for Tau Filament Binding; Microtubule-associated protein tau (Homo sapiens), P10636; recombinant tau filaments, thioflavin S fluorescence, 15 h; filaments grown with octadecylsulfate alongside compound; Potency, µM (top dose mostly 57.1 µM), for inactives: at the top dose activity change, negative = inhibition; hit rate 2% among 71,000; AID 596, 2007;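 also: % is scaled to controls: 0 for no effect and ±100 for the full control effect; actives lower thioflavin S fluorescence by blocking filaments or displacing dye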
# Target sequence (P10636 whole entry, looked up): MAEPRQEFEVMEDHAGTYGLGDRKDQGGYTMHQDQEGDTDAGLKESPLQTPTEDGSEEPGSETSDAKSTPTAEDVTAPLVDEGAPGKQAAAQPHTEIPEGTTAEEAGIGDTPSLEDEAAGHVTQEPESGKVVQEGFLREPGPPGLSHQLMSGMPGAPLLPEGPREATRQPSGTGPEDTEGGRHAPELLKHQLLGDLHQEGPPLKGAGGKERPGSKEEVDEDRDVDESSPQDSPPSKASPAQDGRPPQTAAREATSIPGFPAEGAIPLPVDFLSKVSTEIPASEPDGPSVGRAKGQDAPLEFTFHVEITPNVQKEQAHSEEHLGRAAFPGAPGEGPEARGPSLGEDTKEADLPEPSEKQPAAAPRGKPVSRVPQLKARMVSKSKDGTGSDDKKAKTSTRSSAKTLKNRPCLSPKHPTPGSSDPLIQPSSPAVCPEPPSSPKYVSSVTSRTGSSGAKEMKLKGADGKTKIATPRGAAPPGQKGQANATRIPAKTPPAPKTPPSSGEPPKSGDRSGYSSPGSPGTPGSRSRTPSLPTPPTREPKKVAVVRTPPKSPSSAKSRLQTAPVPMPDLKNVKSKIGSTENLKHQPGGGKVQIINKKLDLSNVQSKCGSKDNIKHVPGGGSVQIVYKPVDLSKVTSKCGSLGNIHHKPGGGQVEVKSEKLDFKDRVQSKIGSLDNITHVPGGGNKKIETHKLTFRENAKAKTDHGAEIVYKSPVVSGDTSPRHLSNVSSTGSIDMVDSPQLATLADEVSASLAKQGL
#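 Recombinant tau protein (human, 1 uM final) plus 30 uM ODS in HEPES pH 7.4 with NaCl, DTT and thioflavine S. Compound present from the start; fluorescence at 510 nm after 15 h, 37 C.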
# Hsp90 Hop PPI = qHTS Assay for Disrupters of an Hsp90 Co-Chaperone Interaction; AlphaScreen TPR2A-His6 binding biotin-Hsp90 C-terminal peptide; Potency, µM (highest dose often 57 µM), for the others: at the highest dose activity change, negative = inhibition; hit rate 0.44% among 71,000; AID 595, 2007; active = well fitted curve in either direction with a large enough effect; inconclusive = small, poorly fitted or top-dose-only effect, or another doubt; also: % is scaled to controls: 0 for no effect and ±100 for the full control effect
# Numbers without * were called inactive; i = inactive; ? = inconclusive; nt = not tested or not shown; ! = not active in a repeat; [ ] = another dose, or the depositor's remark. Unless noted, calls follow the shape of the dose curve; as a rule, active = well fitted curve in the direction sought with a large enough effect; inconclusive = small, poorly fitted or top-dose-only effect, or another doubt; inactive = no such curve, though single readings can be large; an effect the other way counts as inactive or inconclusive. Potency is read from the fitted curve at half-maximal effect.
SMILES,HEK293 cAMP cs,Pol III holo inh,TSHR agonist,Tau filament bind,Hsp90 Hop PPI
COC(=O)C(C#N)c1nc2ccccc2nc1N1CCN(Cc2ccc3c(c2)OCO3)CC1 (stereo not drawn),-2%,-4%,-6%,13µM*,-5%
COC(=O)c1ccc(OCC2c3cc(OC)c(OC)cc3CCN2C(=O)c2ccco2)cc1 (stereo not drawn),28%,-4%,32µM*,3%,-15%
COc1ccc(CC(=O)Nc2ccc(-c3noc(COc4ccccc4C)n3)cc2)cc1,1%,-9%,2%,15%,-1%
CC1=C(C#N)c2nc(N)c(C#N)c(C)c2/C1=C\c1ccccc1,-22%,-6%,-90%,-7%,-21%
Cn1cccc1C(=O)N1CCC2(CCCN(C(c3ccccc3)c3ccccc3)C2)CC1,15%,9%,3%,12%,-27%
CN1CCN(CC(=O)N2c3ccccc3C(=O)Nc3cccnc32)CC1,3%,-5%,1%,13%,0%
O=C(Nc1cccc(F)c1)N1CCC2(CC1)CCN(C(=O)c1cnccn1)CC2,-7%,-5%,-2%,12%,-2%
ON=C1CCCCC1,-29%,-2%,?,0%,-5%
COC(=O)C1=C(C)N(Cc2ccccc2)C2=C(C(=O)c3ccccc3)C(c3ccccc3)[C@@](O)(C(=O)OC)C(=O)N2C1c1ccccc1 (stereo partly drawn),2%[11.4 µM],nt,1%[11.4 µM],nt,nt
CN(C)Cc1ccccc1-c1nc(N2CCOCC2)c2ccccc2n1,7.9µM*,-13%,?,-8%,-5%
CSCSC1=C(C#N)C(c2ccc(Cl)cc2)C(C(C)=O)=C(C)N1 (stereo not drawn),25µM*,-2%,?,-7%,?
CCCCC#CC1C=CC(Oc2cc(OC)c(OC)c(OC)c2)C(COC(=O)OCC)O1 (stereo not drawn),15%[11.4 µM],nt,13%[11.4 µM],nt,nt
OC[C@@H]1O[C@@H](O)[C@H](N=Cc2ccc3c(c2)OCO3)[C@@H](O)[C@@H]1O,-3%[11.4 µM],-19%[11.4 µM],4%[11.4 µM],7%[11.4 µM],-5%[11 µM]
CCOc1ccccc1NC(=O)CC1Nc2cc(C)c(C)cc2NC1=O (stereo not drawn),-8%,1%,-20%,4µM*,-2%
Cc1cnc(CNc2ncnc3ccc(-c4ccccc4C(F)(F)F)cc23)cn1,?,0%,?,25%,-7%
c1ccc(N2CCN(c3ncnc4c3oc3ccccc34)CC2)cc1,20µM*,-3%,?,119%,2%
Cc1cc(N2CCOCC2)c2c(N)c(C)cc(C)c2n1,?,-6%,?,16µM*,-7%
COc1ccccc1-c1noc(-c2ccccc2C(=O)Nc2ccccc2)n1,25µM*,-4%,?,322%,-3%
COCCn1c(=O)c(-c2ccc(OC)cc2)nc2cnc(OC)nc21,14%,-13%,12%,-20%,2%
O=C(c1ccc(COc2c(F)c(F)c(F)c(F)c2F)o1)N1CCOCC1,20%,-5%,nt,2%,-7%
COC(=O)[C@@]1(C)C=C[C@@H](Cc2ccccc2)N1C,20µM*,6%,?,-1%,-8%
N#CCCn1c(=O)c(-c2ccc(Cl)cc2)nc2cnc(N3CCNCC3)nc21,-7%,-6%,-8%,4µM*,-2%
COc1cccc(Cn2c(=O)c(CCc3ccccc3)nc3cnc(OC)nc32)c1,16µM*,-3%,?,-12%,24%
Cc1ccc(C(=O)c2cc3c(cc2N)OCCO3)cc1,-9%,-7%,-4%,13µM*,?
Cc1cc(C)nc(NC(=NCCc2c[nH]c3ccccc23)NC(=O)c2ccco2)n1,21%,3%,5µM*,106%,0%
SMILES,HEK293 cAMP cs,Pol III holo inh,TSHR agonist,Tau filament bind,Hsp90 Hop PPI
O=[N+]([O-])c1ccc(Cl)c(CNc2ncnc3c2ncn3[C@@H]2CCCCO2)c1,0%[11.4 µM],-11%[11.4 µM],0%[11.4 µM],-6%[11.4 µM],-4%[11 µM]
C[C@@H]1/C=C\CC(=O)OC[C@H](C)C(=O)N[C@@H](Cc2ccccc2)C(=O)OC1,4%[11.4 µM],nt,4%[11.4 µM],nt,nt
CCCOc1ccc2ccccc2c1/C=N/n1c(C)nnc1-n1nc(C)cc1C,4µM*,-1%[11.4 µM],?,-2%[11.4 µM],-12%[11 µM]
CCOC(=O)C1=C(c2ccccc2)N2CCN=C2S1,2%,-2%,-4%,6%,-3%
COc1ccc(-n2c(=O)c(-c3cccs3)nc3cnc(N4CCOCC4)nc32)cc1,3%,-8%,2%,i,-2%
COc1ccccc1N1CCN(C(=O)CSc2nc(C)c(Cc3ccccc3)c(=O)[nH]2)CC1,25µM*,5%,?,-2%,-10%
COC(=O)CSc1nc(N2CCCCC2)c2c(c1C#N)CCCC2,26%,-4%,nt,17%,3%
COc1ccccc1NC(=O)c1ccccc1-c1nc(-c2ccccc2OC)no1,25µM*,14%,?,28%,-3%
CCCCC#Cc1nc(N)c2ncn([C@@H]3O[C@@H](C(=O)NCC)[C@H](O)[C@@H]3O)c2n1,2µM*,1%,?,-3%,-9%
Cn1cccc1C(=O)N1CCC2(CC1)CN(C(c1ccccc1)c1ccccc1)C2,?,-4%,?,2%,?
O=C(NC12CC3CC(CC(C3)C1)C2)c1cc2nc(-c3ccco3)cc(C(F)(F)F)n2n1,-11%,-5%,19%,13µM*,10%
CS(=O)(=O)Nc1cccc(-c2nc(N3CCNCC3)c3ccccc3n2)c1,14%,-7%,21%,27%,-2%
COc1ccc(N=c2oc3c(OC)cccc3cc2C(=O)NCc2ccco2)cc1OC,-4%,-4%,-16%,1.3µM*,-3%
c1csc(CNc2ncnc3sccc23)c1,?,-1%,?,-14%,-1%
CC(NC(=O)c1cccc(C(F)(F)F)c1)C1CCCO1 (stereo not drawn),10%,-2%,2%,0%,2%
C[C@@]12CC[C@@H]3[C@@H](CC[C@H]4C[C@@H](O)CC[C@]43C)[C@H]1CC[C@@H]2c1cc(C(F)(F)F)n[nH]1,0%[11.4 µM],-12%[11.4 µM],9%[11.4 µM],47%[11.4 µM],-3%[11 µM]
CCOC(=O)COc1cccc2c(=O)n(CC(=O)N3CCc4ccccc43)ccc12,10%,-14%,-5%,16µM*,0%
O=C(NC1CCCC1)C(c1ccsc1)N(Cc1ccco1)C(=O)Cc1cccs1 (stereo not drawn),-14%,-10%,-23%,16µM*,-29%
CN(C)c1nc(NCc2ccccc2)nc(Oc2ccc(=O)[nH]n2)n1,12%,-4%,20µM*,-5%,-3%
C[C@H]1[C@H](NC(=O)/C(=N/OC(C)(C)C(=O)O)c2csc(N)n2)C(=O)N1S(=O)(=O)O (stereo in doubt),6%[25.6 µM],1%[25.6 µM],-1%[25.6 µM],8%[25.6 µM],-3%[26 µM]
CCOC(=O)C1=C(C)Nc2nc(C)nn2C1c1ccc(OC)c(OC)c1 (stereo not drawn),1.6µM*,2%,?,3%,-4%
Cc1cc(Oc2ccccc2)nc2ccc(O)cc12,-5%,3%,-20%,-15%,-4%
O=C(O)CSc1cc(-c2ccccc2)nc2ccccc12,16%[11.4 µM],8%[11.4 µM],2%[11.4 µM],-2%[11.4 µM],-2%[11 µM]
Cc1ccc(C(=O)Cn2c3c(sc2=N)CCCC3)cc1,?,-3%,?,?,0%
